# Inconclusive results are not listed. A call without a number means that no potency is given here. Active and inactive are the calls of the source. The call rests on the fitted dose curve; in most records, active means well fitted inhibition curve with a large enough effect; inconclusive means small, poorly fitted or top-dose-only effect; inactive means no such curve, though single readings can be large or run the other way.
# Target: Retinaldehyde dehydrogenase 3 (Homo sapiens) (UniProt P47895)
# Assay: qHTS for Inhibitors of the Aldehyde Dehydrogenase Family (ALDH1A3) Primary screen (AID 2061315)
# Conditions: ALDH inhibition qHTS; series mostly up to 56 µM
row,Structure (SMILES),Potency
1,CC(O)C/C=C/C=C/C(=O)OC1C=C2COC(=O)C2(O)C2(C)CCCC(C)(C)C12 (centres undefined),inactive
2,FC(F)(F)c1ccc(Nc2nc3ccc(Oc4ccnc(-c5ncc(C(F)(F)F)[nH]5)c4)cc3[nH]2)cc1,inactive
3,CC(C)CNC(=O)/C=C/CCCCc1ccc2c(c1)OCO2,inactive
4,CCC(C)C(=O)OC12C(OC(C)=O)C(C)C3(O)C(C=C(CO)CC4(O)C(=O)C(C)=CC43)C1C2(C)C (centres undefined),inactive
5,C=C[C@H]1[C@H](O[C@@H]2O[C@H](CO)[C@@H](O)[C@H](O)[C@H]2O)OC=C(C(=O)OC)[C@H]1C/C=C(/C=O)[C@@H]1C(C(=O)OC)=CO[C@@H](O[C@@H]2O[C@H](CO)[C@@H](O)[C@H](O)[C@H]2O)[C@@H]1C=C,inactive
6,COC(=O)CCSCc1ccc(-c2onc(C)c2NC(=O)OC(C)c2ccccc2Cl)cc1 (centres undefined),inactive
7,C=CC(=O)N1CCCC(n2nc(-c3ccc(Oc4ccccc4)cc3)c3c(N)ncnc32)C1 (centres undefined),inactive
8,O=C1CCC(c2ccccc2)(C2CCN(Cc3ccc(I)cc3)CC2)C(=O)N1 (centres undefined),inactive
9,CC1(C)CC[C@]2(C(=O)O)CC[C@]3(C)C(=CCC4[C@@]5(C)C[C@@H](O)[C@H](O)[C@](C)(CO)C5CC[C@]43C)[C@@H]2[C@@H]1O (some centres undefined),inactive
